# Data reported in PubChem BioAssay (NCATS).
# “And” between values parts separate entries of the source, which are not always exact repeats. Identical values can stand only once. Inconclusive results are not listed. The source made the active and inactive calls. Unless noted, calls follow the shape of the dose curve; as a rule, active = well fitted curve in the direction sought with a large enough effect; inconclusive = small, poorly fitted or top-dose-only effect, or another doubt; inactive = no such curve, though single readings can be large; an effect the other way counts as inactive or inconclusive.
# Columns and labels:
# [1] = AP1 Signaling Pathway (AID 357; active = well fitted curve in either direction with a large enough effect, not every such curve was filed as active;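 also: ME-180 reporter cells stimulated with EGF at its EC50 level; % is scaled to controls: 0 for no effect and ±100 for the full control effect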); conditions: ME-180 AP-1-bla reporter, EGF-induced, beta-lactamase ratio, 5 h
# Method in brief: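 Beta-lactamase reporter under AP-1 response element, ME-180 background. Stimulus: EC50 EGF. Compound exposure 5 h, 37 °C. Detection: CCF4, 2.5 h RT, 460/530 nm. Values: AC50 from titration.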
# [2] = molecular target: Cytochrome P450 1A2 (Homo sapiens) (UniProt P05177); experiment: p450-cyp1a2 (AID 410; calls by dose curve; also: potency is read from the fitted curve at half-maximal effect;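 as to activity change, negative = inhibition: -100% = full effect of reference inhibitor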); conditions: recombinant CYP1A2, luciferin-ME demethylation, luminescence; series mostly up to 57 µM
# Chain of Cytochrome P450 1A2 (Homo sapiens) (P05177 whole entry, looked up): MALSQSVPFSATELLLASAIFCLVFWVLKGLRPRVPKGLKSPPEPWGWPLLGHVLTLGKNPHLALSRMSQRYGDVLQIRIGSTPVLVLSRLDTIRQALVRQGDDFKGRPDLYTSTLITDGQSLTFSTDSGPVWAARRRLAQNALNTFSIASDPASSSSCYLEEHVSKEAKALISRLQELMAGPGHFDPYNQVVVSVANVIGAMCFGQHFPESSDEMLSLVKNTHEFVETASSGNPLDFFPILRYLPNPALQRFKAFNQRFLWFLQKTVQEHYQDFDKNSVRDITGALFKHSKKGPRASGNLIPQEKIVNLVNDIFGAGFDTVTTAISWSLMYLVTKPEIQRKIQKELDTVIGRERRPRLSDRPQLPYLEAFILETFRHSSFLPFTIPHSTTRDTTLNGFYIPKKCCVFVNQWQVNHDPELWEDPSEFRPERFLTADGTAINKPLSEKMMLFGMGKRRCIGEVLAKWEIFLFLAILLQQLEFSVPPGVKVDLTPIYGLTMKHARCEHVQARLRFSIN
# Method in brief: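 Luminescent demethylation readout: Luciferin-ME (100uM, equal to Km) turned over by 20nM CYP1A2 for 60 min at room temperature after NADPH regeneration addition, following 10 min compound preincubation. Normalization used 57 uM furafylline as full inhibition.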
# [3] = Stat Signaling Pathway (AID 446; active = well fitted curve in either direction with a large enough effect, not every such curve was filed as active;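 also: ME-180 cervical cancer cells given 40 pM IL-6 alongside compound; SIE-controlled beta-lactamase reporter measured as 460/530 nm FRET emission ratio; % is scaled to controls: 0 for no effect and ±100 for the full control effect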); conditions: ME-180 (cervical carcinoma) SIE beta-lactamase reporter, IL-6 stimulated, 5 h
# Method in brief: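 FRET read-out (405 nm excitation, 460/530 nm emission) of a beta-lactamase reporter under a STAT-inducible element in ME-180 cervical carcinoma cells. Cells with compound receive 40 pM IL-6 for 5 h. Values are normalised to AC90 stimulation and AC90 JAK-inhibitor controls.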
# [4] = molecular target: Mitogen-activated protein kinase 10 (Mus musculus) (UniProt Q61831); experiment: JNK3 AlphaScreen Assay (AID 530; active = well fitted curve in either direction with a large enough effect, not every such curve was filed as active;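 also: kinase came from lysate of stimulated human HepG2 cells; signal reports phosphorylation of biotinylated GST-cJun 1-79 at Ser73 with 10 µM ATP; % is scaled to controls: 0 for no effect and ±100 for the full control effect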); conditions: JNK3 lysate, c-Jun phosphorylation; series mostly up to 57.1 µM
# Method in brief: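 Phosphorylation of biotinylated GST-cJun(1-79) at Ser73 is measured by AlphaScreen proximity luminescence. Enzyme is JNK3 in HepG2 lysates activated with interleukin-1beta and tumor necrosis factor alpha; ATP is 10 uM final.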
# [5] = molecular target: 3',5'-cyclic-AMP phosphodiesterase 4B (Homo sapiens) (UniProt Q07343); experiment: qHTS Assay for Inhibitors of PDE-IV (AID 607; active = well fitted activation curve with a large enough effect in the main read-out, with a control signal flat, not every such curve was filed as active; also: % of control where 0% means no effect); conditions: HEK293 ACTOne CNG channel cells, membrane potential fluorescence; series mostly up to 22.9 µM
# Chain of 3',5'-cyclic-AMP phosphodiesterase 4B (Homo sapiens) (Q07343 whole entry, looked up): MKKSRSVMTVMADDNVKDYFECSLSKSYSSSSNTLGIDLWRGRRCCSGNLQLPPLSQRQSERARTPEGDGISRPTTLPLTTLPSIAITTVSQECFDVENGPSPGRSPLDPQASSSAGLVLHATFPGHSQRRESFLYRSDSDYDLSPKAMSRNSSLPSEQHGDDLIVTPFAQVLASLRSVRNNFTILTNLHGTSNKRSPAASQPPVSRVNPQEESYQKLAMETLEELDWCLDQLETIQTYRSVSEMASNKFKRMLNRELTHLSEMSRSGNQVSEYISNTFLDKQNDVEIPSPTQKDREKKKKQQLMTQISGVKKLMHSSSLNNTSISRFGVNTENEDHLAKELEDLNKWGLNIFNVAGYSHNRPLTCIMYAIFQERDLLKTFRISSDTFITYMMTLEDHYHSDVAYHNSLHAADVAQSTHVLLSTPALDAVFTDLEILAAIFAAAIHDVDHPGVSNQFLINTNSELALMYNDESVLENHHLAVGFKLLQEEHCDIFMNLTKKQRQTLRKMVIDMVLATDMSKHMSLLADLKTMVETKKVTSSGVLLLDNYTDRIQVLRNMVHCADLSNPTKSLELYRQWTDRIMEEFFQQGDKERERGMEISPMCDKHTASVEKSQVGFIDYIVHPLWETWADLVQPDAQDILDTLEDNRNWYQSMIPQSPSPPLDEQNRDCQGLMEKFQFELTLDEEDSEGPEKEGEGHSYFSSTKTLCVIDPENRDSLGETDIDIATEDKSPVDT
# Method in brief: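 Cell-based read-out of cAMP via a modified cyclic nucleotide-gated channel and membrane potential dye (535/590 nm) in HEK293 cells expressing PDE4 endogenously. Compounds tested up to 22.9 uM final; 100 uM RO 20-1724 reference.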
# [6] = qHTS Assay for Lipid Storage Modulators (AID 1519; calls by dose curve); conditions: Drosophila S3 cells, BODIPY lipid droplet/cell ratio, laser cytometry, cells loaded with oleic acid; for activity change, negative = inhibition: at 25.7 µM (top of the series)
# Method in brief: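 Cells seeded at 5,000 per well were treated with compounds over a concentration series and loaded with oleic acid (400 uM, as added). Lipid droplet fluorescence (488 nm excitation, 500-530 nm channel) was read by laser-scanning cytometry and normalized to 20 uM Triacsin C.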
# [7] = molecular target: Ubiquitin carboxyl-terminal hydrolase 1 (Homo sapiens) (UniProt O94782); experiment: Inhibitors of USP1/UAF1: Pilot qHTS (AID 504865); conditions: purified USP1/UAF1, Ub-rhodamine cleavage fluorescence; series mostly up to 54.9 µM;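 also: rhodamine fluorescence freed from ubiquitin-rhodamine substrate followed over time; top concentration of the series differs between compounds; % is scaled to controls: 0 for no effect and ±100 for the full control effect; nearly all actives have a fitted effect of over 35% in size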
# Chain of Ubiquitin carboxyl-terminal hydrolase 1 (Homo sapiens) (O94782 whole entry, looked up): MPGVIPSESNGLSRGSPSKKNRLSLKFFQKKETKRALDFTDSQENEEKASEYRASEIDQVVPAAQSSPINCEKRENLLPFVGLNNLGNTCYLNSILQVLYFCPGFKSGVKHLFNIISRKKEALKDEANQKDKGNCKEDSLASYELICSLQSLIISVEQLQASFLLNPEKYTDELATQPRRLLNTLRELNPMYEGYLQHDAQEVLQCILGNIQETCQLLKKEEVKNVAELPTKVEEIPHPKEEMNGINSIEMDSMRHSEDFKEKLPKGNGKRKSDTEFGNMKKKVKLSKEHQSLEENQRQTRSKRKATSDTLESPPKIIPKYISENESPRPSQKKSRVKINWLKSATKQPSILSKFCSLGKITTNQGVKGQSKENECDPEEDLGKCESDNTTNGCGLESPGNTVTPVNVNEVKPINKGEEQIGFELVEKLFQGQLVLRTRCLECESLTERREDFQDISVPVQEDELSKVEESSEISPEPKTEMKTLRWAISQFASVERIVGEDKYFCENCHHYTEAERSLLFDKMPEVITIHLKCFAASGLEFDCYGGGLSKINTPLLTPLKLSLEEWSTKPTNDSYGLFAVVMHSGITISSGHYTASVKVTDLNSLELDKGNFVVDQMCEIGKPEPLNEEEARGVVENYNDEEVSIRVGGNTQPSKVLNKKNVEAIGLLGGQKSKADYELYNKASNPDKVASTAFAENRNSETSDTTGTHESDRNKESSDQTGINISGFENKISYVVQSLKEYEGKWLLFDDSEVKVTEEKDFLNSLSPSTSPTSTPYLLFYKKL
# Method in brief: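 Enzyme-free wells gave the negative control, while test wells held 1nM USP1/UAF1 preincubated with compound for 15 min at room temperature. Ub-Rho at 150nM final started the reaction, and fluorescence at 480/540 nm was recorded kinetically.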
# [8] = NFAT Signaling Pathway (AID 444; active = well fitted curve in either direction with a large enough effect, not every such curve was filed as active;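 also: carbachol stimulus at about its EC50 of 1 µM final; % is scaled to controls: 0 for no effect and ±100 for the full control effect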); conditions: Jurkat NFAT-bla M1, carbachol, beta-lactamase ratio, 5 h
# Method in brief: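 Jurkat cells carrying an NFAT-driven β-lactamase reporter and co-transfected muscarinic M1 receptor were treated with compound plus carbachol (1 uM final, an EC50 level) for 5 h at 37 °C. CCF4 loading followed for 1 h at RT; 460/530 nm ratio gave %activity.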
# [9] = molecular target: ATP-dependent 6-phosphofructokinase (Trypanosoma brucei brucei) (UniProt O15648); experiment: qHTS Assay to Find Inhibitors of T. brucei phosphofructokinase: hit validation (AID 492961); conditions: T. brucei PFK, ADP-Glo luminescence; series mostly up to 24.3 µM
# Chain of ATP-dependent 6-phosphofructokinase (Trypanosoma brucei brucei) (O15648 whole entry, looked up): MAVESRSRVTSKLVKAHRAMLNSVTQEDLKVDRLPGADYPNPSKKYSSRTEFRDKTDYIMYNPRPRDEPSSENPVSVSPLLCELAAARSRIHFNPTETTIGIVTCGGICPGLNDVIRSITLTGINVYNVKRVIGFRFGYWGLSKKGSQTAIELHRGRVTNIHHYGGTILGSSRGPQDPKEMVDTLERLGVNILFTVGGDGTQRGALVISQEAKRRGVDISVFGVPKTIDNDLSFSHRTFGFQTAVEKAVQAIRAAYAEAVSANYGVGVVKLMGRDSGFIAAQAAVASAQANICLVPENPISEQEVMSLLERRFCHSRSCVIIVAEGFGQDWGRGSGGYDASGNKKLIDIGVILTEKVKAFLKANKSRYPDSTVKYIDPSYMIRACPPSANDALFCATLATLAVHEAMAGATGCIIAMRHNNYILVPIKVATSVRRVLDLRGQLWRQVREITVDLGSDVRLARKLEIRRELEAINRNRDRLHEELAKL
# Method in brief: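 PFK 1.25 nM, F6P 0.5 mM, ATP 0.1 mM, MgCl2 5 mM, 0.1 M TEA pH 8.0, Tween20 0.01%, BSA 0.1%; 45 min RT. ADP-Glo two-step detection, luminescence. qHTS titration; curve fitting with curve-class categorization.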
# [10] = molecular target: Luciferin 4-monooxygenase (Photinus pyralis) (UniProt P08659); experiment: Biochemical firefly luciferase enzyme assay for NPC (AID 624030);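 also: purified P. pyralis luciferase at 10 nM with luciferin and ATP substrate; 0% = DMSO and -100% = full luciferase inhibition by PTC124 control; nearly all actives have a fitted effect of over 70% in size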; conditions: purified P. pyralis luciferase, luminescence, 5 min; series mostly up to 58.6 µM
# Chain of Luciferin 4-monooxygenase (Photinus pyralis) (P08659 whole entry, looked up): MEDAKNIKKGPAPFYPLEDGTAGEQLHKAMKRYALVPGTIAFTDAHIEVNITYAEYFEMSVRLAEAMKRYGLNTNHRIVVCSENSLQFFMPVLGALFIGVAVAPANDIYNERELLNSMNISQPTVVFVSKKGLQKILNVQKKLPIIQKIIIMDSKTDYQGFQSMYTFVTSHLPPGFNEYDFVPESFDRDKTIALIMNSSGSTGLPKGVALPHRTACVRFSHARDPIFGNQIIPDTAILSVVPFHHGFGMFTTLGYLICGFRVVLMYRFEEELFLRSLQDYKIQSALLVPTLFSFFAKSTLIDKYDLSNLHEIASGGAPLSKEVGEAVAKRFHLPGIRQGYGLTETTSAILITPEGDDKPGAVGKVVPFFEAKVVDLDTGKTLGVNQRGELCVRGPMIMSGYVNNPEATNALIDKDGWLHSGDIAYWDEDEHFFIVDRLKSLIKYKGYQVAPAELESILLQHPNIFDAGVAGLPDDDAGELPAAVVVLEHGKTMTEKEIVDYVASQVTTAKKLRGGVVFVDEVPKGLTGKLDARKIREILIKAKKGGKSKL
# Method in brief: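 Counter-screen for direct inhibition of the luciferase enzyme by approved-drug library compounds, run at 10 nM enzyme in 50 mM Tris acetate (final). Luminescence was read within 5 min of enzyme-buffer addition and normalized to PTC124 versus DMSO (0%).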
# [11] = qHTS profiling for inhibitors of Plasmodium falciparum proliferation (AID 504749);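 also: 0% = DMSO vehicle and full inhibition = artemisinin control; nearly all actives have a fitted effect of over 60% in size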; conditions: P. falciparum in erythrocytes, SYBR Green DNA, 72 h
# Method in brief: (§1)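 Quantitative HTS: compounds pinned into medium, infected erythrocytes added (0.3% parasitemia, 2.5% hematocrit), 72 h culture at 37 C under 5% CO2. Saponin/Triton lysis with SYBR Green I, overnight RT, then fluorescence read.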
# CP238 = experiment: as above; conditions: P. falciparum in erythrocytes, SYBR Green DNA, 72 h; series mostly up to 12.8 µM
# Method in brief: as §1
# CP262 = experiment: as above; conditions: P. falciparum in erythrocytes, SYBR Green DNA, 72 h; series mostly up to 12.8 µM
# Method in brief: as §1
# CP325 = experiment: as above; conditions: P. falciparum in erythrocytes, SYBR Green DNA, 72 h; series mostly up to 12.8 µM
# Method in brief: as §1
# ECU = experiment: as above; conditions: P. falciparum in erythrocytes, SYBR Green DNA, 72 h; series mostly up to 12.8 µM
# Method in brief: as §1
# FAB9 = experiment: as above; conditions: P. falciparum in erythrocytes, SYBR Green DNA, 72 h; series mostly up to 12.8 µM
# Method in brief: as §1
# HB3 = experiment: as above; conditions: P. falciparum in erythrocytes, SYBR Green DNA, 72 h; series mostly up to 12.8 µM
# Method in brief: as §1
# JCK = experiment: as above; conditions: P. falciparum in erythrocytes, SYBR Green DNA, 72 h; series mostly up to 12.8 µM
# Method in brief: as §1
# [12] = molecular target: Glucocorticoid receptor (Homo sapiens) (UniProt P04150); experiment: GR-GFP Redistribution (AID 450;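 active = compounds whose dose series gives a full or clear partial fitted curve of increased nuclear translocation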; also: potency is read from the fitted curve at half-maximal effect); conditions: U2OS GR-GFP nuclear translocation, laser cytometry, 2 h
# Chain of Glucocorticoid receptor (Homo sapiens) (P04150 whole entry, looked up, the tested form may be a part): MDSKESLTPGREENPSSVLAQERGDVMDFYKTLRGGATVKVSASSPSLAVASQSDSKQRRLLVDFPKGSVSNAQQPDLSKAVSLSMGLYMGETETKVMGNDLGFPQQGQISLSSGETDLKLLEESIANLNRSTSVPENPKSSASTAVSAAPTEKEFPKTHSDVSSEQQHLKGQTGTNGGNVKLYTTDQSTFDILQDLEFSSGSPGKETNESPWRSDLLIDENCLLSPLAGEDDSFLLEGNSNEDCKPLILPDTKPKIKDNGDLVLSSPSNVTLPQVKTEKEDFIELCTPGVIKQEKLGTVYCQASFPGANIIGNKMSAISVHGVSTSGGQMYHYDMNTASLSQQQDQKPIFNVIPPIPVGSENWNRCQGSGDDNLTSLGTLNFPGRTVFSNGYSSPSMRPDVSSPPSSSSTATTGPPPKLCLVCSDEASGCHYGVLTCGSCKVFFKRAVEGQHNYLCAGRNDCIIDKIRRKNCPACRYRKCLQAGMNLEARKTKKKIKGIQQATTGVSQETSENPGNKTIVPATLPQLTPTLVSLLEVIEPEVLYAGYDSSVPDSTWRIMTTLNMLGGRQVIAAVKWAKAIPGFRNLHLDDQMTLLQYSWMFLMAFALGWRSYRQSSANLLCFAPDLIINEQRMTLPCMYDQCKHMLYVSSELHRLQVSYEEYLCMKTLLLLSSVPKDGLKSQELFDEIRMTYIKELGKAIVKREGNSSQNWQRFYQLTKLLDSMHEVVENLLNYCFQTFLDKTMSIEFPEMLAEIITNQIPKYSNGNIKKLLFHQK
# [13] = molecular target: Glucocorticoid receptor (Homo sapiens) (UniProt P04150); experiment: GR-EFC Redistribution (AID 451; calls by dose curve; also: potency is read from the fitted curve at half-maximal effect); conditions: CHO-K1 GR-EFC translocation, beta-gal luminescence, 2 h
# Method in brief: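 CHO-K1 cells stably expressing nuclear-localized β-gal enzyme acceptor and GR fused C-terminally to the enzyme donor fragment; ligand-driven nuclear translocation restores β-gal by complementation. Compounds titrated up to 46 uM final, 2 h at 37 °C; luminescence read.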
# [14] = measured here: cell count channel max response
# [15] = measured here: lipid channel max response
# [16] = at 7.69 µM (top of the series) unless noted
# [17] = at 28.7 µM (top of the series), parasite line A
# [18] = at 28.7 µM (top of the series), parasite line B
compound,measurement,setting,value
CN1[C@@H](CC(=O)c2ccccc2)CCC[C@@H]1C[C@@H](O)c1ccccc1,"activity change, negative = inhibition",[1]; at 17.2 µM (top of the series),-1.05% (inactive)
same,"activity change, negative = inhibition",[1]; at 38 µM (top of the series),6.06% (inactive)
same,Potency,[2],31.6 µM (active) and 5.01 µM (active)
same,"activity, negative = inhibition",[3]; at 17.2 µM (top of the series),0.159% (inactive)
same,"activity, negative = inhibition",[3]; at 38 µM (top of the series),-8.54% (inactive)
same,Potency,[4],inactive
same,Potency,[5],inactive
same,"activity change, negative = inhibition",[6],-0.989% (inactive)
same,max response,[6]; [14],-6.57%
same,max response,[6]; [15],-6.75%
same,Potency,[7],inactive
CC(C)NC[C@H](O)c1cc(O)cc(O)c1,"activity change, negative = inhibition",[1]; at 17.2 µM (top of the series),-17.9% (inactive)
same,"activity change, negative = inhibition",[1]; at 38 µM (top of the series),-18.1% (inactive)
same,Potency,[2],inactive
same,"activity change, negative = inhibition",[8]; at 17.2 µM (top of the series),-4.38% (inactive)
same,"activity change, negative = inhibition",[8]; at 38 µM (top of the series),2.58% (inactive)
same,"activity, negative = inhibition",[3]; [16],14.6% [at 17.2 µM] (inactive)
same,Potency,[4],inactive
same,Potency,[5],inactive
same,"activity change, negative = inhibition",[6],-2.07% (inactive)
same,max response,[6]; [14],14.3%
same,max response,[6]; [15],12.4%
same,outcome,[9],inactive
same,outcome,[10],inactive
same,"activity, negative = inhibition",[11]; [17],15.2% (inactive)
same,"activity, negative = inhibition",[11]; [18],4.36% (inactive)
same,Potency,CP238,inactive
same,Potency,CP262,inactive
same,Potency,CP325,inactive
same,Potency,ECU,inactive
same,Potency,FAB9,inactive
same,Potency,HB3,inactive
same,Potency,JCK,inactive
CO[C@]1(NC(=O)CSCC#N)C(=O)N2C(C(=O)O)=C(CSc3nnnn3C)CS[C@H]21,"activity change, negative = inhibition",[1]; at 17.2 µM (top of the series),6.3% (inactive)
same,"activity change, negative = inhibition",[1]; at 38 µM (top of the series),6.07% (inactive)
same,Potency,[2],inactive
same,"activity, negative = inhibition",[3]; at 17.2 µM (top of the series),-13.5% (inactive)
same,"activity, negative = inhibition",[3]; at 38 µM (top of the series),0.96% (inactive)
same,Potency,[12],> 46 µM (inactive) and > 20.6 µM (inactive)
same,Potency,[13],> 46 µM (inactive) and > 20.6 µM (inactive)
same,Potency,[4],inactive
same,Potency,[5],inactive
same,"activity change, negative = inhibition",[6],-1.05% (inactive)
same,max response,[6]; [14],-7.44%
same,max response,[6]; [15],-5.83%
same,outcome,[9],inactive
same,Potency,[7],inactive
same,outcome,[10],inactive
same,"activity, negative = inhibition",[11]; [17],11.9% (inactive)
same,"activity, negative = inhibition",[11]; [18],2.32% (inactive)
same,Potency,CP238,inactive
same,Potency,CP262,inactive
same,Potency,CP325,inactive
same,Potency,ECU,inactive
same,Potency,FAB9,inactive
same,Potency,HB3,inactive
same,Potency,JCK,inactive
CN(C)CC[C@@H](c1ccccc1)c1ccccn1,"activity change, negative = inhibition",[1]; at 17.2 µM (top of the series),4.02% (inactive)
same,"activity change, negative = inhibition",[1]; at 38 µM (top of the series),8.55% (inactive)
same,Potency,[2],inactive
same,"activity, negative = inhibition",[3]; at 17.2 µM (top of the series),8.97% (inactive)
same,"activity, negative = inhibition",[3]; at 38 µM (top of the series),22.6% (inactive)
same,Potency,[12],> 46 µM (inactive) and > 20.6 µM (inactive)
same,Potency,[13],> 46 µM (inactive) and > 20.6 µM (inactive)
same,Potency,[4],inactive
same,Potency,[5],inactive
same,"activity change, negative = inhibition",[6],1.47% (inactive)
same,max response,[6]; [14],1.01%
same,max response,[6]; [15],2.03%
same,Potency,[7],inactive
CN(N=O)C(=O)N[C@H]1[C@@H](O)[C@H](O)[C@H](CO)O[C@@H]1O,"activity change, negative = inhibition",[1]; [16],22% [at 17.2 µM] (inactive)
same,Potency,[2],inactive
same,"activity change, negative = inhibition",[8]; [16],5.2% [at 17.2 µM] (inactive)
same,"activity, negative = inhibition",[3]; [16],-4.53% [at 17.2 µM] (inactive)
same,Potency,[12],> 20.6 µM (inactive)
same,Potency,[13],> 20.6 µM (inactive)
same,Potency,[4],inactive
same,Potency,[5],inactive
same,"activity change, negative = inhibition",[6],-1.88% (inactive)
same,max response,[6]; [14],-12.1%
same,max response,[6]; [15],-12.9%
same,outcome,[9],inactive
same,Potency,[7],inactive
same,outcome,[10],inactive
same,"activity, negative = inhibition","[11]; at 12.8 µM (top of the series), parasite line A",2.49% (inactive)
same,"activity, negative = inhibition","[11]; at 12.8 µM (top of the series), parasite line B",8.62% (inactive)
same,Potency,CP238,inactive
same,Potency,CP262,inactive
same,Potency,CP325,inactive
same,Potency,ECU,inactive
same,Potency,FAB9,inactive
same,Potency,HB3,inactive
same,Potency,JCK,inactive
